# In the supplement of paper PMC8728848:
# The entries come from a sample that favours the strongest signals as a whole.
# B1: RVL (Remusatia vivipara), B5LYJ9 (protein)
# chain: MAKLLLFLLPAILGLLVPRSAVALGTNYLLSGQTLDTEGHLKNGDFDLVMQDDCNLVLYNGNWQSNTANNGRDCKLTLTDYGELVIKNGDGSTVWKSGAQSVKGNYAAVVHPDGRLVVLGPSVFKIDPWVRGLNSLRFRNIPFTNNLLFSGQVLYGDGRLTAKNHQLVMQGDCNLVLYGGKYGWQSNTHGNGEHCFLRLNHKGELIIKDDDFKTIWSSRSSSKQGEYVLILQDDGFGVIYGPAIFETSSKRSIAAS
# B2: rAAL-2 (Agrocybe aegerita) (protein)
# chain: MTSNVITQDLPIPVASRGFADIVGFGLDGVVIGRNAVNLQPFLAVKNFAQNAGGWLTTKHVRLIADTTGTGKGDIVGFGNAGVYVSVNNGKNTFADPPKMVIANFGYDAGGWRVEKHLRYLADIRKIGRADIIGFGEKGVLVSRNNGGLNFGPATLVLKDFGYDAGGWRLDRHLRFLADVTGNGHLDIVGFGDKHVFISRNNGDGTFAPAKSVIDNFCIDAGGWKIGDHPRFVADLTGDGTADIIGCGKAGCWVALNNGGGVFGQVKLVINDFGTDKGWQAAKHPRFIADLTGNGRGDVVGFGNAGVYVALNNGDGTFQSAKLVLKDFGVQQGWTVSKHRRFVVDLTGDGCADIIGFGEKETLVSYNDGKGNFGPVKALTNDFSFSGGKWAPETTVCWMANLDSSRH
# Key:
# Experiment in all cases: glycan array binding signal (z-score within array); higher = stronger binding
# Settings in all cases: glycan notation: IUPAC condensed, linker removed
# [1] = target: Fuc(a1-2)Gal(b1-4)GlcNAc(b1-3)Gal(b1-4)GlcNAc(b1-3)Gal(b1-4)GlcNAc
# How it was run: (§1)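 Arrays were curated from the Consortium for Functional Glycomics database, 3228 in total, and kept only where the protein sequence was available. Binding is expressed as a within-array Z-score. This score was averaged across arrays of the same protein sequence at different concentrations or buffers and across linkers, and negative values can be read as non-binding.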
# [2] = target: Fuc(a1-2)Gal(b1-4)[Fuc(a1-3)]GlcNAc(b1-2)Man(a1-6)[Fuc(a1-2)Gal(b1-4)[Fuc(a1-3)]GlcNAc(b1-2)Man(a1-3)]Man(b1-4)GlcNAc(b1-4)[Fuc(a1-6)]GlcNAc
# How it was run: as §1
# [3] = target: Fuc(a1-2)Gal6S(b1-3)GlcNAc6S
# How it was run: as §1
# [4] = target: Fuc(a1-2)Gal6S(b1-4)Glc6S
# How it was run: as §1
# [5] = target: Fuc(a1-2)[Gal(a1-3)]Gal(b1-4)[Fuc(a1-3)]Glc
# How it was run: as §1
# [6] = target: Fuc(a1-3)[Gal(b1-4)]GlcNAc(b1-2)Man(a1-3)[Fuc(a1-3)[Gal(b1-4)]GlcNAc(b1-2)Man(a1-6)]Man(b1-4)GlcNAc(b1-4)[Fuc(a1-6)]GlcNAc
# How it was run: as §1
# [7] = target: Fuc(a1-3)[GalNAc(b1-4)]GlcNAc
# How it was run: as §1
# [8] = target: Gal(a1-3)Gal(b1-3)GlcNAc(b1-2)Man(a1-3)[Gal(a1-3)Gal(b1-3)GlcNAc(b1-2)Man(a1-6)]Man(b1-4)GlcNAc(b1-4)GlcNAc
# How it was run: as §1
# [9] = target: Gal(a1-3)Gal(b1-3)GlcNAc(b1-3)GalNAc
# How it was run: as §1
# [10] = target: Gal(a1-3)Gal(b1-4)GlcNAc(b1-3)GalNAc
# How it was run: as §1
# [11] = target: Gal(a1-4)Gal(b1-3)GlcNAc(b1-2)Man(a1-3)[Gal(a1-4)Gal(b1-3)GlcNAc(b1-2)Man(a1-6)]Man(b1-4)GlcNAc(b1-4)GlcNAc
# How it was run: as §1
# [12] = target: Gal(a1-4)Gal(b1-4)GlcNAc(b1-2)Man(a1-3)[Gal(a1-4)Gal(b1-4)GlcNAc(b1-2)Man(a1-6)]Man(b1-4)GlcNAc(b1-4)GlcNAc
# How it was run: as §1
# [13] = target: Gal(b1-3)GlcNAc(b1-3)Gal(b1-4)GlcNAc
# How it was run: as §1
# [14] = target: Gal(b1-3)GlcNAc(b1-3)Gal(b1-4)GlcNAc(b1-6)[Gal(b1-3)GlcNAc(b1-3)]Gal(b1-4)Glc
# How it was run: as §1
# [15] = target: Gal(b1-3)GlcNAc(b1-3)GalNAc
# How it was run: as §1
# [16] = target: Gal(b1-3)GlcNAc(b1-6)Gal(b1-4)GlcNAc
# How it was run: as §1
# [17] = target: Gal(b1-4)GlcNAc(a1-6)Gal(b1-4)GlcNAc
# How it was run: as §1
# [18] = target: Gal(b1-4)GlcNAc(b1-2)Man(a1-3)[Gal(b1-4)GlcNAc(b1-2)Man(a1-6)]Man(b1-4)GlcNAc(b1-4)[Fuc(a1-6)]GlcNAc
# How it was run: as §1
# [19] = target: Gal(b1-4)GlcNAc(b1-2)Man(a1-6)Man(b1-4)GlcNAc(b1-4)GlcNAc
# How it was run: as §1
# [20] = target: Gal(b1-4)GlcNAc(b1-3)Gal(b1-4)Glc
# How it was run: as §1
# [21] = target: Gal(b1-4)GlcNAc(b1-6)Gal(b1-4)GlcNAc
# How it was run: as §1
# [22] = target: GalNAc(b1-3)Gal(a1-4)Gal(b1-4)GlcNAc(b1-3)Gal(b1-4)Glc
# How it was run: as §1
# [23] = target: GalNAc(b1-3)Gal(a1-6)Gal(b1-4)Glc
# How it was run: as §1
# GlcA(b1-3)GlcNAc = target: GlcA(b1-3)GlcNAc
# How it was run: as §1
# GlcA(b1-6)Gal = target: GlcA(b1-6)Gal
# How it was run: as §1
# [24] = target: GlcNAc(a1-4)Gal(b1-4)GlcNAc(b1-3)Gal(b1-4)GlcNAc(b1-3)Gal(b1-4)GlcNAc
# How it was run: as §1
# [25] = target: GlcNAc(a1-4)Gal(b1-4)GlcNAc(b1-3)Gal(b1-4)[Fuc(a1-3)]GlcNAc(b1-3)Gal(b1-4)[Fuc(a1-3)]GlcNAc
# How it was run: as §1
# [26] = target: GlcNAc(b1-2)Man(a1-3)[GlcNAc(b1-2)Man(a1-6)]Man(b1-4)GlcNAc(b1-4)GlcNAc
# How it was run: as §1
# [27] = target: GlcNAc(b1-2)[GlcNAc(b1-4)]Man(a1-3)[GlcNAc(b1-2)Man(a1-6)]Man(b1-4)GlcNAc(b1-4)GlcNAc
# How it was run: as §1
# [28] = target: GlcNAc(b1-3)Gal(b1-4)GlcNAc
# How it was run: as §1
# [29] = target: GlcNAc(b1-3)Gal(b1-4)GlcNAc(b1-3)Gal(b1-4)GlcNAc(b1-3)Gal(b1-4)GlcNAc(b1-3)Gal(b1-4)GlcNAc(b1-2)Man(a1-3)[GlcNAc(b1-3)Gal(b1-4)GlcNAc(b1-3)Gal(b1-4)GlcNAc(b1-3)Gal(b1-4)GlcNAc(b1-3)Gal(b1-4)GlcNAc(b1-2)Man(a1-6)]Man(b1-4)GlcNAc(b1-4)GlcNAc
# How it was run: as §1
# [30] = target: GlcNAc(b1-3)Gal(b1-4)GlcNAc(b1-3)Gal(b1-4)GlcNAc(b1-3)Gal(b1-4)GlcNAc(b1-3)Gal(b1-4)GlcNAc(b1-2)Man(a1-3)[GlcNAc(b1-3)Gal(b1-4)GlcNAc(b1-3)Gal(b1-4)GlcNAc(b1-3)Gal(b1-4)GlcNAc(b1-3)Gal(b1-4)GlcNAc(b1-2)Man(a1-6)]Man(b1-4)GlcNAc(b1-4)[Fuc(a1-6)]GlcNAc
# How it was run: as §1
# GlcNAc(b1-3)GalNAc = target: GlcNAc(b1-3)GalNAc
# How it was run: as §1
# [31] = target: GlcNAc(b1-3)[GlcNAc(b1-4)][GlcNAc(b1-6)]GlcNAc
# How it was run: as §1
# GlcNAc3Prop(b1-4)GlcNAc = target: GlcNAc3Prop(b1-4)GlcNAc
# How it was run: as §1
# [32] = target: Neu5Ac(a2-3)Gal(b1-3)GalNAc(b1-3)Gal(a1-4)Gal(b1-4)Glc
# How it was run: as §1
# [33] = target: Neu5Ac(a2-3)Gal(b1-3)GalNAc(b1-4)[Neu5Ac(a2-8)Neu5Ac(a2-3)]Gal(b1-4)Glc
# How it was run: as §1
# [34] = target: Neu5Ac(a2-3)Gal(b1-3)[Fuc(a1-4)]GlcNAc
# How it was run: as §1
# Neu5Ac(a2-3)Gal(b1-4)Glc = target: Neu5Ac(a2-3)Gal(b1-4)Glc
# How it was run: as §1
# [35] = target: Neu5Ac(a2-3)Gal(b1-4)GlcNAc
# How it was run: as §1
# [36] = target: Neu5Ac(a2-3)Gal(b1-4)GlcNAc(b1-2)Man(a1-3)[GlcNAc(b1-4)][Neu5Ac(a2-3)Gal(b1-4)GlcNAc(b1-2)Man(a1-6)]Man(b1-4)GlcNAc(b1-4)GlcNAc
# How it was run: as §1
# [37] = target: Neu5Ac(a2-3)Gal(b1-4)GlcNAc(b1-2)[Neu5Ac(a2-3)Gal(b1-4)GlcNAc(b1-6)]Man(a1-6)[Neu5Ac(a2-3)Gal(b1-4)GlcNAc(b1-2)Man(a1-3)][GlcNAc(b1-4)]Man(b1-4)GlcNAc(b1-4)GlcNAc
# How it was run: as §1
# Neu5Ac(a2-6)Gal(b1-4)Glc = target: Neu5Ac(a2-6)Gal(b1-4)Glc
# How it was run: as §1
# [38] = target: Neu5Ac(a2-6)Gal(b1-4)GlcNAc(b1-2)Man(a1-3)[Neu5Ac(a2-3)Gal(b1-4)GlcNAc(b1-2)Man(a1-6)]Man(b1-4)GlcNAc(b1-4)GlcNAc
# How it was run: as §1
# [39] = target: Neu5Ac(a2-6)Gal(b1-4)GlcNAc(b1-3)Gal(b1-4)GlcNAc(b1-3)Gal(b1-4)GlcNAc(b1-2)Man(a1-3)[Neu5Ac(a2-6)Gal(b1-4)GlcNAc(b1-3)Gal(b1-4)GlcNAc(b1-3)Gal(b1-4)GlcNAc(b1-2)Man(a1-6)]GalNAc
# How it was run: as §1
# [40] = target: Neu5Ac(a2-6)GalNAc(b1-4)GlcNAc
# How it was run: as §1
# [41] = target: Neu5Gc(a2-8)Neu5Gc(a2-3)Gal(b1-4)GlcNAc(b1-3)Gal(b1-4)GlcNAc
# How it was run: as §1
binder,measurement,setting,value
B1,glycan array binding signal (z-score),[1],-0.272
same,glycan array binding signal (z-score),[2],9.79
same,glycan array binding signal (z-score),[3],0.483
same,glycan array binding signal (z-score),[4],-0.151
same,glycan array binding signal (z-score),[5],-0.32
same,glycan array binding signal (z-score),[6],0.076
same,glycan array binding signal (z-score),[7],-0.292
same,glycan array binding signal (z-score),[8],0.313
same,glycan array binding signal (z-score),[9],-0.166
same,glycan array binding signal (z-score),[10],-0.178
same,glycan array binding signal (z-score),[11],1.75
same,glycan array binding signal (z-score),[12],1.93
same,glycan array binding signal (z-score),[13],-0.252
same,glycan array binding signal (z-score),[14],-0.574
same,glycan array binding signal (z-score),[15],-0.055
same,glycan array binding signal (z-score),[16],0.004
same,glycan array binding signal (z-score),[17],-0.142
same,glycan array binding signal (z-score),[18],7.05
same,glycan array binding signal (z-score),[19],-0.136
same,glycan array binding signal (z-score),[20],-0.252
same,glycan array binding signal (z-score),[21],-0.216
same,glycan array binding signal (z-score),[22],-0.066
same,glycan array binding signal (z-score),[23],-0.17
same,glycan array binding signal (z-score),GlcA(b1-3)GlcNAc,-0.098
same,glycan array binding signal (z-score),GlcA(b1-6)Gal,-0.23
same,glycan array binding signal (z-score),[24],0.124
same,glycan array binding signal (z-score),[25],0.3
same,glycan array binding signal (z-score),[26],0.913
same,glycan array binding signal (z-score),[27],2.4
same,glycan array binding signal (z-score),[28],-0.145
B2,glycan array binding signal (z-score),[29],4.12
same,glycan array binding signal (z-score),[30],3.97
same,glycan array binding signal (z-score),GlcNAc(b1-3)GalNAc,0.798
same,glycan array binding signal (z-score),[31],-0.339
same,glycan array binding signal (z-score),GlcNAc3Prop(b1-4)GlcNAc,0.177
same,glycan array binding signal (z-score),[32],-0.228
same,glycan array binding signal (z-score),[33],-0.103
same,glycan array binding signal (z-score),[34],-0.392
same,glycan array binding signal (z-score),Neu5Ac(a2-3)Gal(b1-4)Glc,-0.151
same,glycan array binding signal (z-score),[35],-0.177
same,glycan array binding signal (z-score),[36],-0.314
same,glycan array binding signal (z-score),[37],-0.33
same,glycan array binding signal (z-score),Neu5Ac(a2-6)Gal(b1-4)Glc,-0.303
same,glycan array binding signal (z-score),[38],-0.237
same,glycan array binding signal (z-score),[39],0.107
same,glycan array binding signal (z-score),[40],-0.288
same,glycan array binding signal (z-score),[41],-0.178
